Data on 40 targets can be found in the supplement of paper PMC10849652.

About 8,800 targets were measured; listed, in parts, are those with a hit and a random draw of the rest. About 0.5% of all pairs of compound and target were hits.

Chain of UniProt Q6P4E1 (Q6P4E1 whole entry, looked up): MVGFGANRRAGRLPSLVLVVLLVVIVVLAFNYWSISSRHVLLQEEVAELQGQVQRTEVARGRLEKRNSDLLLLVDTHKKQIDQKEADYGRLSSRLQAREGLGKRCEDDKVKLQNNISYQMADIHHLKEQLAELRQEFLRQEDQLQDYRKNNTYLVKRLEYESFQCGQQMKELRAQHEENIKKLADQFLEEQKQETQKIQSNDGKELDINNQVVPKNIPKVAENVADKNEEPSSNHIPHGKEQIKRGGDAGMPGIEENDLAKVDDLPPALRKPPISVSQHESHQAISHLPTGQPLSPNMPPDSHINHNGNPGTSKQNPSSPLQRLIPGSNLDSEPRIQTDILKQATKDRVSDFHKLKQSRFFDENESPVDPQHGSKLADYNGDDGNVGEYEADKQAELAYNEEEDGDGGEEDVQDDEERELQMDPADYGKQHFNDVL
Chain of UniProt Q15834 (Q15834 whole entry, looked up): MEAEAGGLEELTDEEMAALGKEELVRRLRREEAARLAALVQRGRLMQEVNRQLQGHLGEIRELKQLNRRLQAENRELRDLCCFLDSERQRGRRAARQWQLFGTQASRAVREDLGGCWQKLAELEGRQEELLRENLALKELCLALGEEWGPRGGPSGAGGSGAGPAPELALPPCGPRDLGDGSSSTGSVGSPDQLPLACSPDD
Chain of UniProt P25440 (P25440 whole entry, looked up): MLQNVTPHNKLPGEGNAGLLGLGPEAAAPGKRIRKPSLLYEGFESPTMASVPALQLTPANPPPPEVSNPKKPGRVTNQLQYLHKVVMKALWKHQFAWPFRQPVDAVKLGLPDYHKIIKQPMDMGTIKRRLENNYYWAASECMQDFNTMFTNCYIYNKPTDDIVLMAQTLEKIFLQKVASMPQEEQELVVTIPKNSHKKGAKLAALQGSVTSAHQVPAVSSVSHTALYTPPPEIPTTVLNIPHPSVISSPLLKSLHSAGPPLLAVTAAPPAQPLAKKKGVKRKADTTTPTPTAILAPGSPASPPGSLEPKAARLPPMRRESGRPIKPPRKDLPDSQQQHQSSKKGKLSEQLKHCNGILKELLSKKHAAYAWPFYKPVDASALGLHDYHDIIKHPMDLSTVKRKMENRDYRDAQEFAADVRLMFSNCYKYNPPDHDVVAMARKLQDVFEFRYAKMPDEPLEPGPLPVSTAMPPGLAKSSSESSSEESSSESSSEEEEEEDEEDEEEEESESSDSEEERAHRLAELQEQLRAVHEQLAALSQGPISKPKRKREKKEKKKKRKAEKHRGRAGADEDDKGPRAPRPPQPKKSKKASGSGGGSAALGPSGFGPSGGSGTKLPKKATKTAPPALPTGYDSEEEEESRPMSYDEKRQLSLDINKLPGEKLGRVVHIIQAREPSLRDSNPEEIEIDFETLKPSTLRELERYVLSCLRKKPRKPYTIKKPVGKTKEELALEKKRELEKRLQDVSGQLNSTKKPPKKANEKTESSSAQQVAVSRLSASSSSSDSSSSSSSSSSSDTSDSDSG
Chain of UniProt P98196 (P98196 whole entry, looked up): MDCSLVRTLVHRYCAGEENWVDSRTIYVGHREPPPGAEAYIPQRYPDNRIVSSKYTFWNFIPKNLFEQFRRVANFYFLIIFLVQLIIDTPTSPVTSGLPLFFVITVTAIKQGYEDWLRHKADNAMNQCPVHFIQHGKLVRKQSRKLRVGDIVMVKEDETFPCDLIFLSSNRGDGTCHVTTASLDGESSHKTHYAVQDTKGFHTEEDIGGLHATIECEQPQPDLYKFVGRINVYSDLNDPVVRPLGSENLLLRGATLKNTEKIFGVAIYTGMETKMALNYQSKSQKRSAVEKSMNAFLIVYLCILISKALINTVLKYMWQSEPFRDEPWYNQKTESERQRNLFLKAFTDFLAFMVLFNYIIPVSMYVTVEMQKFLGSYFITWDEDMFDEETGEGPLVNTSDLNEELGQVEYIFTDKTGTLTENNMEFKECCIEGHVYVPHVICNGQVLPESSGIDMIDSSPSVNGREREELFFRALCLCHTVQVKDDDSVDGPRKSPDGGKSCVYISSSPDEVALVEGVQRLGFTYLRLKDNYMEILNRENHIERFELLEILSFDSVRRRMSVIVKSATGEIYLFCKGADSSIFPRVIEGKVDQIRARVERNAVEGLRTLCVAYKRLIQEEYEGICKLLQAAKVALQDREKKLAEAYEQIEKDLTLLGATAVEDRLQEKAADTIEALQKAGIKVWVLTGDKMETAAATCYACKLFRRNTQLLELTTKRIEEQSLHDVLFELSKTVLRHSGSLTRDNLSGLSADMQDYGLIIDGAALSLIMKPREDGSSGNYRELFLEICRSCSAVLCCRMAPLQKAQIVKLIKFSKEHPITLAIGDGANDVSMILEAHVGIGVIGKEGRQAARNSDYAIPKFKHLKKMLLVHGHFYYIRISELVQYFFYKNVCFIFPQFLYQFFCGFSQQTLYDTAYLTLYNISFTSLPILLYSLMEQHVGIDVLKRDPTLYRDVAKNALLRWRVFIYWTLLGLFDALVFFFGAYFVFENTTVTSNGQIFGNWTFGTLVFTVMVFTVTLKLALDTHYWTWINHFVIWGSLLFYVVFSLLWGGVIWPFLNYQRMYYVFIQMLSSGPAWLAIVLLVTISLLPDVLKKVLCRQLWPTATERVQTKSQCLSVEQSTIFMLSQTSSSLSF
Chain of UniProt Q13111 (Q13111 whole entry, looked up): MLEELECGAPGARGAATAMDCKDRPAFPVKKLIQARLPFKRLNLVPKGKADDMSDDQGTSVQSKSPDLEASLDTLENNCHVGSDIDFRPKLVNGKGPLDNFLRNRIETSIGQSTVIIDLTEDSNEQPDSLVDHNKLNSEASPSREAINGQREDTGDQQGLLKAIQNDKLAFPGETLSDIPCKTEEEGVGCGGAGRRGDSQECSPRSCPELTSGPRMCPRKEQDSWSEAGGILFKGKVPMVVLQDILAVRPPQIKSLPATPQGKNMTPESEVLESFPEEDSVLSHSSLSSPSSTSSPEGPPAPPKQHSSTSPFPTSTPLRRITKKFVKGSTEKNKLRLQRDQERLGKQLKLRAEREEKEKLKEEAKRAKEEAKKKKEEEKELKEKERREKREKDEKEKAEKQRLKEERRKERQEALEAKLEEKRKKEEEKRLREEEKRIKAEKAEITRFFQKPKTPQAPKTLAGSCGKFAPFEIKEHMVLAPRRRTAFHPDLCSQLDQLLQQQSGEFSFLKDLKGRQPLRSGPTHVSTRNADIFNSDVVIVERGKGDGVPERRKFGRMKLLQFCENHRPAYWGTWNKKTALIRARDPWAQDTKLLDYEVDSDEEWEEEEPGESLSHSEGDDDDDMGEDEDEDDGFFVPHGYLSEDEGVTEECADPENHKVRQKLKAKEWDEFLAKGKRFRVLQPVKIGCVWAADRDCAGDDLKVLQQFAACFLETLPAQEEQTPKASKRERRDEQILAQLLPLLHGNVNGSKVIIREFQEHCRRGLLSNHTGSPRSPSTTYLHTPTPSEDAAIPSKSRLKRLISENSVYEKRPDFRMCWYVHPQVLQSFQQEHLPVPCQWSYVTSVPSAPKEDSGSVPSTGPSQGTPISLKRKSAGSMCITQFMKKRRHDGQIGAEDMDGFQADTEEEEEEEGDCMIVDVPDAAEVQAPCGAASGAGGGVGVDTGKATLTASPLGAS
Chain of UniProt O95067 (O95067 whole entry, looked up): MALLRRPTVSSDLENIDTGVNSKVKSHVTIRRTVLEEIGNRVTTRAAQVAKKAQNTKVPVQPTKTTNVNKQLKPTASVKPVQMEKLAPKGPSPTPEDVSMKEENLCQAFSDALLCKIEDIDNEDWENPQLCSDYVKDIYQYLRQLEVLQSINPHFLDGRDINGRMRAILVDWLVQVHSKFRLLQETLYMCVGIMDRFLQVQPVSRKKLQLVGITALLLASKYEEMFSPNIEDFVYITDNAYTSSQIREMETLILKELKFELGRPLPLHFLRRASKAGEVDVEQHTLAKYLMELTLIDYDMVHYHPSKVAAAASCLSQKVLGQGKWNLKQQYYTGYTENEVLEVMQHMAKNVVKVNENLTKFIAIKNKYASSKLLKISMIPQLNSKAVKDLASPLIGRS
Chain of UniProt Q8N5I9 (Q8N5I9 whole entry, looked up): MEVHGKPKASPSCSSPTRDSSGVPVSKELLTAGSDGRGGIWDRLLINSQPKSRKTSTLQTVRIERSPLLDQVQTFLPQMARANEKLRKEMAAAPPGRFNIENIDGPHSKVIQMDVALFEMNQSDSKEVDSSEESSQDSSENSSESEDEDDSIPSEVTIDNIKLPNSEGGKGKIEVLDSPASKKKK
Chain of UniProt Q96LT7 (Q96LT7 whole entry, looked up): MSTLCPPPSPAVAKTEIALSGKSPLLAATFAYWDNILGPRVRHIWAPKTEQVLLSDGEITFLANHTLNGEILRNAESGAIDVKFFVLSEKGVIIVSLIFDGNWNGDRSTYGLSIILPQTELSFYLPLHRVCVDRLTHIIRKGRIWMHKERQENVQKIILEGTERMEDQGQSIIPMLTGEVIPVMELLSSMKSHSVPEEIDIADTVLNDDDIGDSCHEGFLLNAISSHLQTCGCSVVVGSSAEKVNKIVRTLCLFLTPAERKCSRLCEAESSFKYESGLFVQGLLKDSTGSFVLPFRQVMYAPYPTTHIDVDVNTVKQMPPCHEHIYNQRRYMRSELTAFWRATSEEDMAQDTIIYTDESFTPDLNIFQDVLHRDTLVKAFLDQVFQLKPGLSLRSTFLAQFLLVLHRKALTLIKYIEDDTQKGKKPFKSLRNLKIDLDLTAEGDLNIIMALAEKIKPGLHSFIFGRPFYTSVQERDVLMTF
Chain of UniProt Q86WA6 (Q86WA6 whole entry, looked up): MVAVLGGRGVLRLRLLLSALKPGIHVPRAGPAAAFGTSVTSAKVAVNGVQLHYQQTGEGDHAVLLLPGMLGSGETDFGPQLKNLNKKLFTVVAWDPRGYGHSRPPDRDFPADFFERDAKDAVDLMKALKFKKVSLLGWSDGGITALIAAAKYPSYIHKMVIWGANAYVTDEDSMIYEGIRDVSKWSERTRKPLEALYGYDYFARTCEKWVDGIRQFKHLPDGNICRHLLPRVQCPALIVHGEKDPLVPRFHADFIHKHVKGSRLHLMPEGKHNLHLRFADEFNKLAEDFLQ

Compound in the first assay: Cc1ccc(NC(=O)c2ccc(CN3CC[C@H](N(C)C)C3)c(C(F)(F)F)c2)cc1Nc1nccc(-c2cncnc2)n1 [bafetinib]
Kind of assay: log2 fold change, soluble protein after heating vs DMSO (PISA); higher = thermal stabilisation; K562 lysate, 10 uM; active = over 0.2 and 3.5 SD of the protein, either way, in both replicates (recomputed). The gist of the method: (§1)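 Log-two fold change in thermal stability relative to solvent controls is reported from duplicates. For each sample, crude K562 extract from dounce-homogenised pellets in PBS pH 7.4 with 1 mM MgCl2, at 1 mg/mL protein, was treated with 10 μM compound for 30 min. Aliquots heated for 3 min across 48°C-58°C were pooled, brought to 0.5% NP-40 at 4°C and cleared at 21,000xg for 90 min. The supernatant was quantified by TMTpro 16plex LC-MS/MS with channel sums equalised.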
For the target AURKAIP1 (UniProt Q9NWT8), the log2 fold change was -0.029 (inactive).

Take CDC42BPA isoform 6 (UniProt Q5VT25): the log2 fold change is -0.056 (inactive).

Consider BMS1 (UniProt Q14692), for which the log2 fold change was -0.032 (inactive).

Take ATP9B (UniProt O43861): the log2 fold change was 0.446 (active).

BUD23 isoform 3 (UniProt O43709): the log2 fold change is -0.088 (inactive).

Take ATXN2 (UniProt F8WB05): the log2 fold change is 0.045 (inactive).

As to ATP11A (UniProt P98196), the log2 fold change is -0.05 (inactive).

In the case of C8orf37 (UniProt Q96NL8), the log2 fold change is 0.09 (inactive).

With CELF2 isoform 3 (UniProt O95319), the log2 fold change is -0.042 (inactive).

On to CDS2 (UniProt O95674), for which the log2 fold change is 0.006 (inactive).

On to CAMLG (UniProt P49069), for which the log2 fold change is 0 (inactive).

CAPNS1 (UniProt P04632): the log2 fold change was 0.016 (inactive).

Consider C12orf45 (UniProt Q8N5I9), for which the log2 fold change is 0.001 (inactive).

For the target CDK9 isoform 2 (UniProt P50750), the log2 fold change was -0.125 (inactive).

Turning to CCPG1 isoform 5 (UniProt Q9ULG6), the log2 fold change was 0.035 (inactive).

For the target CELF1 isoform 4 (UniProt Q92879), the log2 fold change was -0.09 (inactive).

In the case of CDC42EP4 (UniProt Q9H3Q1), the log2 fold change is -0.027 (inactive).

Take BLOC1S6 (UniProt Q9UL45): the log2 fold change was 0.033 (inactive).

Regarding CCNB2 (UniProt O95067), the log2 fold change was -0.035 (inactive).

Turning to CASP3 (UniProt P42574), the log2 fold change was 0.107 (inactive).

For CHAC2 (UniProt Q8WUX2), the log2 fold change is -0.018 (inactive).

Turning to CBX5 (UniProt P45973), the log2 fold change was -0.001 (inactive).

On to ATG7 (UniProt O95352), for which the log2 fold change was -0.024 (inactive).

Regarding CHAF1A (UniProt Q13111), the log2 fold change is -0.075 (inactive).

On to C9orf72 (UniProt Q96LT7), for which the log2 fold change was -0.043 (inactive).

Turning to ATRIP (UniProt Q8WXE1), the log2 fold change was -0.035 (inactive).

As for CAMK2G isoform 8 (UniProt Q13555), the log2 fold change is 0.001 (inactive).

For CCT6A (UniProt P40227), the log2 fold change was 0.013 (inactive).

For C2CD5 isoform 3 (UniProt Q86YS7), the log2 fold change was -0.056 (inactive).

Turning to CHCHD4 isoform 2 (UniProt Q8N4Q1), the log2 fold change was -0.029 (inactive).

Turning to C19orf54 (UniProt Q5BKX5), the log2 fold change was -0.01 (inactive).

On to BPHL (UniProt Q86WA6), for which the log2 fold change was 0.132 (inactive).

Take CCNB1 (UniProt P14635): the log2 fold change was -0.004 (inactive).

Regarding CDK11B (UniProt P21127), the log2 fold change is -0.042 (inactive).

Regarding C3 (UniProt P01024), the log2 fold change was 0.019 (inactive).

For CASC4 (UniProt Q6P4E1), the log2 fold change was -0.045 (inactive).

As to BRD2 isoform 2 (UniProt P25440), the log2 fold change was -0.131 (inactive).

In the case of CDAN1 (UniProt Q8IWY9), the log2 fold change was -0.056 (inactive).

With CCDC85B (UniProt Q15834), the log2 fold change was 0.054 (inactive).

On to CARS isoform 3 (UniProt P49589), for which the log2 fold change was -0.008 (inactive).

Compound in another assay: Cc1cccc(CC(=O)N2CCc3c2ccc(-c2cn(C)c4ncnc(N)c24)c3F)n1
The assay is described as above. In short, it runs like this: as §1
For the target AURKAIP1 (UniProt Q9NWT8), the log2 fold change was -0.04 (inactive).

On to CDC42BPA isoform 6 (UniProt Q5VT25), for which the log2 fold change was 0.03 (inactive).

As for BMS1 (UniProt Q14692), the log2 fold change is 0.045 (inactive).

On to ATP9B (UniProt O43861), for which the log2 fold change was 0.242 (inactive).

For the target BUD23 isoform 3 (UniProt O43709), the log2 fold change is 0.152 (inactive).

For ATXN2 (UniProt F8WB05), the log2 fold change is 0.001 (inactive).

In the case of ATP11A (UniProt P98196), the log2 fold change was 0.1 (inactive).

As for C8orf37 (UniProt Q96NL8), the log2 fold change is 0.238 (inactive).

CELF2 isoform 3 (UniProt O95319): the log2 fold change was -0.124 (inactive).

As for CDS2 (UniProt O95674), the log2 fold change was 0.019 (inactive).

Take CAMLG (UniProt P49069): the log2 fold change is -0.12 (inactive).

CAPNS1 (UniProt P04632): the log2 fold change is 0.005 (inactive).

Turning to C12orf45 (UniProt Q8N5I9), the log2 fold change was 0.072 (inactive).

As for CDK9 isoform 2 (UniProt P50750), the log2 fold change is -0.056 (inactive).

Take CCPG1 isoform 5 (UniProt Q9ULG6): the log2 fold change was 0.108 (inactive).

Take CELF1 isoform 4 (UniProt Q92879): the log2 fold change is -0.018 (inactive).

With CDC42EP4 (UniProt Q9H3Q1), the log2 fold change is 0.102 (inactive).

Consider BLOC1S6 (UniProt Q9UL45), for which the log2 fold change was -0.066 (inactive).

For the target CCNB2 (UniProt O95067), the log2 fold change is 0.068 (inactive).

Take CASP3 (UniProt P42574): the log2 fold change is -0.089 (inactive).

For the target CHAC2 (UniProt Q8WUX2), the log2 fold change was -0.198 (inactive).

On to CBX5 (UniProt P45973), for which the log2 fold change was 0.064 (inactive).

Consider ATG7 (UniProt O95352), for which the log2 fold change was 0.006 (inactive).

Take CHAF1A (UniProt Q13111): the log2 fold change was -0.005 (inactive).

As for C9orf72 (UniProt Q96LT7), the log2 fold change was -0.009 (inactive).

Take ATRIP (UniProt Q8WXE1): the log2 fold change was 0.006 (inactive).

As for CAMK2G isoform 8 (UniProt Q13555), the log2 fold change was -0.07 (inactive).

As to CCT6A (UniProt P40227), the log2 fold change is -0.028 (inactive).

Take C2CD5 isoform 3 (UniProt Q86YS7): the log2 fold change is 0.28 (active).

With CHCHD4 isoform 2 (UniProt Q8N4Q1), the log2 fold change is 0.198 (inactive).

For the target C19orf54 (UniProt Q5BKX5), the log2 fold change was 0.027 (inactive).

BPHL (UniProt Q86WA6): the log2 fold change is -0.058 (inactive).

Consider CCNB1 (UniProt P14635), for which the log2 fold change is 0.091 (inactive).

Consider CDK11B (UniProt P21127), for which the log2 fold change is 0.007 (inactive).

As for C3 (UniProt P01024), the log2 fold change was 0.019 (inactive).

With CASC4 (UniProt Q6P4E1), the log2 fold change is 0.02 (inactive).

Take BRD2 isoform 2 (UniProt P25440): the log2 fold change is -0.186 (inactive).

Turning to CDAN1 (UniProt Q8IWY9), the log2 fold change is 0.051 (inactive).

Consider CCDC85B (UniProt Q15834), for which the log2 fold change is 0.011 (inactive).

Regarding CARS isoform 3 (UniProt P49589), the log2 fold change was -0.011 (inactive).
